In PubChem BioAssay AID2216 (Broad Institute, 2009) one finds inhibition data, which are given here for 89 compounds.

Among all 300,000 compounds or so, about 3,300 (1.1%) were called active. Another 6% or so got no clear call; they are omitted. This is one part of a sample in which actives are shown more often than they occur. Unmarked numbers belong to inactive results.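 Rule for the calls: active = more than half of the replicate wells show a fall in the fluorescence ratio signal beyond about 16% (limit read from the data, passing the limit was not always enough); inconclusive = exactly half of the replicate wells pass the set limit; inactive = fewer than half of replicates pass the limit.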

The assay has as its system Ran GTPase (GTP-bound) - importin-beta complex. Nature of the assay: disruptors of Ran-importin-beta complex formation – biochemical, FRET, CFP-Ran, YFP-importin-beta, homogeneous, primary screen (AID 2216).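 Note: 0% = DMSO wells and 100% = Ran loaded with GDP instead of GTP.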 Conditions: cell-free CFP-Ran/YFP-importin-beta FRET ratio; hits give high values; concentration not given here.
The term inhibition denotes the drop in the measured response relative to a control, in per cent. Regarding `CC(=O)Nc1ccc(Nc2c3ccccc3nc3ccccc23)cc1`, the inhibition is 52.8% (active).

Consider `O=C(Nc1ccc(N2CCCCC2)cc1)c1cc(S(=O)(=O)N2CCOCC2)ccc1F`, for which the inhibition was -0.386%. `Cc1ccc(C(=O)N2CCN(C(=O)N3CCOCC3)CC2)cc1`: the inhibition was -2.03%. On to `O=C(NCc1cccnc1)c1cc(S(=O)(=O)N2CCOCC2)c(Cl)cc1Cl`, for which the inhibition is -0.678%.

Take `O=C1CCc2cc(S(=O)(=O)Nc3ccc(C(F)(F)F)cc3)cc3c2N1CC3`: the inhibition is -3.26%.

For the compound `COc1cccc(/C=C/C(=O)OCC(=O)N2CCCc3ccccc32)c1`, the inhibition was 3.35%.

In the case of `Cc1ccc2nnn(Cc3cccc(C(C)(C)C)c3O)c2c1`, the inhibition is 9.31%.

For the compound `COc1ccc(C(CNC(=O)c2cccc(NS(=O)(=O)c3ccc(C)c(F)c3)c2)N2CCCC2)cc1` (centres undefined), the inhibition was -0.978%. On to `Cc1ccc(C(=O)NNC(=O)c2ccncc2)cc1S(=O)(=O)N1CCCCC1`, for which the inhibition is -4.29%.

As to `O=C(Nc1cccc2ncccc12)C(Cl)(Cl)Cl`, the inhibition was -1.34%.

With `COC(=O)c1cccc(NS(C)(=O)=O)c1`, the inhibition was 3.63%. Consider `COc1ccccc1N(C)S(=O)(=O)c1ccc(Cl)c(C(=O)Nc2ccncc2)c1`, for which the inhibition was -1.81%. The same measure for `CCOc1ccc2nc(N3CCCN(C(=O)Nc4ccccc4C)CC3)c(C#N)cc2c1`: 119% (active).

As for `CCCc1nnc(NC(=O)c2cccs2)s1`, the inhibition is -123%. In the case of `Cc1sc2ncnc(N3CCC(C(=O)Nc4nc5ccc(Cl)cc5s4)CC3)c2c1C`, the inhibition is 2.82%. Regarding `COc1ccc(CCn2c(=N)c(C(=O)NCc3ccco3)cc3c(=O)n4cccc(C)c4nc32)cc1`, the inhibition is 21.1% (active). Take `CCCCN(C(=O)c1ccc(S(=O)(=O)N2CCOCC2)cc1)C1CCS(=O)(=O)C1` (centres undefined): the inhibition is -4.84%.

`CCOc1ccc(CCNC(=O)COC(=O)c2c(OC)cccc2OC)cc1OCC`: the inhibition is 1.08%.

For the compound `CSc1nsc(NC(=O)Nc2ccccc2)n1`, the inhibition is 1.6%. The same measure for `O=C(CSC(=S)N1CCCCC1)c1c(F)cccc1F`: 18.8% (active); for `O=C1N[C@@H](Cc2ccccc2)C(=O)N2[C@@H]3N(S(=O)(=O)c4ccc(F)cc4)c4ccccc4[C@]3(Br)C[C@@H]12`: 5.5%. For `COc1ccccc1NS(=O)(=O)c1ccc(C(=O)N2CCN(c3ccccc3O)CC2)cc1`, the inhibition was 1.18%.

On to `O=C(NCC1CCCO1)c1cc2c([nH]c3ccccc32)c(-c2ccc(F)cc2)n1` (centres undefined), for which the inhibition was -5.32%. The same measure for `CC(=O)Nc1ccc(NC(=O)CS(=O)(=O)c2cn(CC(=O)N3CCCCC3)c3ccccc23)cc1`: -0.901%; for `CCC1=C(C(=O)OC)C(c2cc(OC)ccc2OC)C(C#N)=C(N)O1` (centres undefined): -4.33%; for `COc1ccc(-c2cc3ccc(OCc4nn[nH]n4)cc3oc2=O)cc1`: -0.255%. To `COc1ccc(C)cc1NC(=O)CSc1nc(SC)ns1` belongs 2.19%; to `COCCNc1nc2nonc2nc1N1CCCC1c1nccs1` (centres undefined), 24.9% (active); to `CCOc1ccc(NC(=O)CN(C)C(=O)COc2cccc(CC)c2)cc1OCC`, -1.27%.

As to `CCN1C(=O)[C@@H]2[C@@H](c3ccc(-c4ccccc4)cc3)N3CCCC[C@@]3(C(=O)OC)[C@@H]2C1=O`, the inhibition is -2.21%. The same measure for `Cc1cccc(NC(=O)c2ccc(S(=O)(=O)N(C)CC3CCCO3)cc2)c1C` (centres undefined): -0.172%; for `CCOc1ccc(CCNC(=O)COC(=O)c2ccc(F)c(S(=O)(=O)N3CCOCC3)c2)cc1OCC`: -2.22%. As to `COc1cccc(C(=O)NNC(=O)c2cccc(F)c2)c1`, the inhibition was -3.67%.

On to `CCN(CCCNC(=O)c1ccc2c(c1)NC(=O)CN2C)c1cccc(C)c1`, for which the inhibition was 20.7% (active). For `O=C(Nc1ccc2sc3ccccc3c(=O)c2c1)c1ccccc1Cl`, the inhibition was 97.7% (active). In the case of `CCN1CC=C2C(C#N)=C(N)C(C#N)(C#N)[C@H](c3ccoc3)[C@H]2C1`, the inhibition is 47.8% (active). For `CCN(CC)c1ccc2cc(C(N)=O)/c(=N\NC(=O)c3ccncc3)oc2c1`, the inhibition was 135% (active). With `COC(=O)c1ccc(NCC(=O)c2ccccc2)cc1`, the inhibition is 1.3%.

On to `CCOC(=O)CCCN1CC(O)=C(c2nc3ccccc3s2)C1=N`, for which the inhibition was -2.49%. For the compound `COc1ccccc1N1N=C(c2cccs2)CC1c1ccccc1` (centres undefined), the inhibition is -0.43%.

Consider `CCCC[C@@H]1CN=C(N)N1CCCC`, for which the inhibition was 5.62%. The same measure for `C/C(=N\NC(=O)CC(C)C)c1c(C(F)(F)F)[nH]n(-c2nc3ccccc3s2)c1=O`: 4.64%. For the compound `CCCCCCCNC(=O)C1(CC2CC(c3cccc(Br)c3)=NO2)CCN(C(=O)c2cc(OCC)c(OCC)c(OCC)c2)CC1` (centres undefined), the inhibition was -1.08%. As for `CCCCc1nc2cc(C(=O)N3CCCCC3CCO)ccc2o1` (centres undefined), the inhibition was 2.55%.

Turning to `COc1ccc(CNS(=O)(=O)c2cc3c4c(c2)CCN4C(=O)CC3)cc1`, the inhibition was -2.98%. As to `COc1ccc(C2CC(c3cccs3)=NN2c2nc(C)c(C(C)=O)s2)cc1OC` (centres undefined), the inhibition is 89.5% (active). For the compound `CCN1CCN(C(c2cccnc2)c2cc(Cl)c3cccnc3c2O)CC1` (centres undefined), the inhibition is 2.34%.

`COc1cc(C(=O)N(C)Cc2cccc(OC)c2OC)ccc1OCC(=O)Nc1cccc(C(F)(F)F)c1`: the inhibition was -1%. Regarding `Cc1ccc(S(=O)(=O)n2cccc2CO)cc1`, the inhibition is -0.413%. As for `Cc1ccc(-c2csc(NCCc3nc4cc(Cl)c(Cl)cc4n3CCOCCO)n2)cc1`, the inhibition was 3.23%. As to `C[C@@H]1O[C@@H](OC[C@H]2O[C@@H](Oc3c(-c4ccc(O)cc4)oc4cc(O)cc(O)c4c3=O)[C@H](O)[C@@H](O)[C@@H]2O)[C@H](O)[C@H](O)[C@H]1O`, the inhibition is 2.8%. Regarding `CCCOc1ccc(Cl)cc1Nc1nc(NCCO)nc(N2CCCC2)n1`, the inhibition was -4.43%. On to `CC(=O)c1ccc(NC(=O)CSC(=S)N2CCCC2)cc1`, for which the inhibition was -0.968%.

With `Cc1nn(CC(=O)Nc2ccc(F)cc2)c(=O)c2ccccc12`, the inhibition is 0.000866%.

As for `COc1cccc(N2CC(NC(=O)c3ccc4ccccc4c3)CC2=O)c1` (centres undefined), the inhibition was -1.06%.

Consider `COC(=O)Cc1cc(=O)oc2c(C)c(O)ccc12`, for which the inhibition was 60.4% (active).

On to `COCc1ccc(C(=O)N2CCc3c([nH]c4ccccc34)C2c2ccccn2)s1` (centres undefined), for which the inhibition is 0.202%.

In the case of `Cc1ccn2c(=O)nc(SCC(=O)NCc3ccc4c(c3)OCO4)nc2c1`, the inhibition was -2.18%. In the case of `O=C(NCCOc1cccnc1)c1ccc(OC2CCN(Cc3ccccn3)CC2)cc1`, the inhibition is 0.854%. With `N#CC1=C(N)Oc2c(sc3ccccc23)C1c1ccco1` (centres undefined), the inhibition was 54.7% (active). Regarding `O=C(Nc1ncccc1O)c1ccc(C(=O)c2ccccc2)cc1`, the inhibition is -5%. Turning to `COc1ccc(NC(=O)CN(C)C(=O)c2n[nH]c3ccccc23)cc1`, the inhibition is -0.623%.

Regarding `CSCCC(NC(=O)COc1ccccc1)C(=O)OCCOc1ccc(F)cc1` (centres undefined), the inhibition was 6.76%. As to `COc1ccc(C(=O)N/N=c2\oc3ccccc3cc2C(N)=O)cc1`, the inhibition was 4.55%.

Take `COC(=O)c1c(-c2ccsc2)oc2ccc(-c3cc(OC)c(OC)c(OC)c3)cc12`: the inhibition was -4.62%. `CCOc1ccc(C(=O)CCN2CCOCC2)cc1`: the inhibition is 4.03%. Regarding `O=C(NC1CCCCC1)c1ccc(-c2ccc(Cl)cc2)o1`, the inhibition was 8.43%. The same measure for `Cc1ccc(C2=C/C(=C\c3cccnc3)C(=O)O2)cc1`: 8.88%. Take `CCCCOc1ccc(CSC(=N)N)cc1[N+](=O)[O-]`: the inhibition was -0.296%. On to `Cc1ccc(C(=O)Nc2cccc3ncccc23)cc1[N+](=O)[O-]`, for which the inhibition is -5.75%. The same measure for `CCOc1ccc(NS(=O)(=O)c2ccc(C(=O)NCC(c3ccccc3OC)N3CCCC3)cc2)cc1` (centres undefined): -3.36%; for `CCOC(=O)c1c(NC(=S)Nc2ccccc2)sc2c1CCN(C)C2`: 70% (active). As to `CC(=O)Nc1ccc(C(=O)/C=C/c2ccc[nH]2)cc1`, the inhibition was 16.6% (active). Turning to `CC(=O)c1ccc(S(=O)(=O)N2CCN(c3nc4c(C)c(C)ccc4cc3C#N)CC2)cc1`, the inhibition is 6.35%. To `N#CC1=C(N)N(c2ccccc2)C2=C(C(=O)CCC2)C1c1ccccc1` (centres undefined) belongs -1.9%; to `COc1ccc(Cc2nnc(SCC(=O)Nc3ccc(C)c(Cl)c3)[nH]c2=O)cc1`, -0.239%; to `O=C1c2ccccc2S(=O)(=O)N1CC(O)Cn1c2ccccc2c2ccccc21` (centres undefined), 3.48%. Consider `O=C(CCNC(=O)c1ccc(Br)cc1)NCCCc1ccccc1`, for which the inhibition is 1.56%. Turning to `CCOC(=O)c1cc2c(=O)n3ccccc3nc2n(CC(C)C)c1=NC(=O)c1c(-c2c(F)cccc2Cl)noc1C`, the inhibition is 94.5% (active). With `O=C1OC(/C=C/c2ccccc2)=NC/1=C/c1ccco1`, the inhibition is 0.891%. In the case of `COc1ccc(C2=NN(C(=O)CSc3nc(=O)n4ccc(C)cc4n3)C(c3ccc(C)cc3)C2)cc1` (centres undefined), the inhibition was 3.51%. `CCCOc1ccc(Cn2ccnc2)cc1[N+](=O)[O-]`: the inhibition is 22.9% (active).

For the compound `CC(C)c1cc(NCc2ccccn2)n2c(nc3ccccc32)c1C#N`, the inhibition is 51% (active).

Turning to `CCOC(=O)/C(C#N)=C/c1ccc(N2CCCCC2)cc1`, the inhibition was 91% (active). As for `Cc1sc2nc(CSCC(=O)NC3CCCCC3)[nH]c(=O)c2c1C`, the inhibition is 1.87%.

For the compound `CCOC(=O)c1cc2occc2n1CC(=O)N1CCN(C(=O)c2ccco2)CC1`, the inhibition is -1.58%. As for `O=C(CSC(=S)N1CCOCC1)c1ccccc1`, the inhibition is 0.663%. The same measure for `CC(=O)c1ccc(S(=O)(=O)NC2CC(=O)N(c3ccc4c(c3)OCCO4)C2)cc1` (centres undefined): -0.763%; for `COc1ccc(-n2cnc3cc(C(=O)NC4CCCC4)ccc32)cc1`: -1.26%.
